# Results reported in PubChem BioAssay.
# Activity calls are given as the source filed them.
# Columns and labels:
# [1] = test system: PRMT1 (protein arginine N-methyltransferase 1); assay: small molecules binding arginine methyltransferase PRMT1 – biochemical, small-molecule microarray, 635 nm fluorescence, primary screen (AID 1088); settings: higher = more signal;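 note: binding of Prmt1 protein to compounds spotted on small-molecule microarray slides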
# [2] = growth effects on S. cerevisiae YJM789 – YJM789 clinical isolate, OD600, 24 h, basal, primary screen (AID 1089); settings: higher = more signal, called active from +8 up or from −8 down;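 note: growth of clinical yeast isolate S. cerevisiae YJM 789 seeded 1000 cells per well; test concentration not given here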
# [3] = S. pombe growth modifiers, basal conditions – strain 972, OD600, 24 h, no modulator, primary screen (AID 1090);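 note: basal condition with compound alone and no growth modifier present; test concentration not given here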; settings: S. pombe 972 growth, higher = more signal, called active from +8 up or from −8 down
# [4] = budding yeast growth modifiers under rapamycin – strain BY4716, OD600, 96 h, primary screen (AID 1091); note: test concentration not given here; settings: S. cerevisiae BY4716 + rapamycin, higher = more signal, called active from +8 up or from −8 down
# [5] = biological target: Torsin-1A-interacting protein 2 (Homo sapiens) (UniProt Q8NFQ8); assay: small molecules binding lysate-expressed LULL1 – cell lysate, human LULL1 lysate, 635/667 nm fluorescence, primary screen (AID 1092); settings: small-molecule microarray, hLULL1 lysate binding, 635 nm fluorescence; higher = more signal;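 note: probe is lysate of COS7 cells overexpressing human LULL1; score merges per-feature 667 nm fluorescence with signal-to-noise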
# Sequence of Torsin-1A-interacting protein 2 (Homo sapiens) (Q8NFQ8 whole entry, looked up): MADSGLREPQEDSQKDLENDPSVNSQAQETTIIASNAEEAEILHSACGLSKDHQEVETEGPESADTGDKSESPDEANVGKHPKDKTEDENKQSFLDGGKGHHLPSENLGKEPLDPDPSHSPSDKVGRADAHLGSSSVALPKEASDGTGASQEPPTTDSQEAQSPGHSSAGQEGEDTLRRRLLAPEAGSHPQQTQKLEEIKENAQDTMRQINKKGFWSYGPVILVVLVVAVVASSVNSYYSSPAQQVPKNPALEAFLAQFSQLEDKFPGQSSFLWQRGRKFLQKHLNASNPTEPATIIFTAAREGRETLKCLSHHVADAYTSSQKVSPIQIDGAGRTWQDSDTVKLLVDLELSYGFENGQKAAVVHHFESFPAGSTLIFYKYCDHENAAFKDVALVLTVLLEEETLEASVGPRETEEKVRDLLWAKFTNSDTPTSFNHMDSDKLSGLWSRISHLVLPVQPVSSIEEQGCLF
# [6] = optical density change of DRC41 E. coli – strain DRC41, OD650, 24 h, E. coli filamentation project, primary screen (AID 1093);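 note: MC1000 strain lacking acrAB efflux and sulA so SOS filamentation is blocked; test concentration not given here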; settings: E. coli DRC41 growth, higher = more signal, called active from +8 up or from −8 down
# [7] = probe aLefty2 binding to arrayed compounds – biochemical, biotinylated probe, 635/667 nm fluorescence, primary screen (AID 1094); settings: small-molecule microarray, higher = more signal;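 note: score merges spot fluorescence near 667 nm with spot signal-to-noise ratio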
# [8] = test system: Noggin (protein binding on small-molecule microarray); assay: small molecules binding Noggin protein – biochemical, 635/667 nm fluorescence, primary screen (AID 1095); settings: 635 nm fluorescence, higher = more signal;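 note: score merges 667 nm feature fluorescence with signal to noise over triplicate slides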
# [9] = biological target: Neurogenic locus notch homolog protein 3 (Homo sapiens) (UniProt Q9UM47); assay: small molecules binding NOTCH3 protein – biochemical, 635/667 nm fluorescence, primary screen (AID 1096); settings: small-molecule microarray, 635 nm fluorescence, higher = more signal
# Sequence of Neurogenic locus notch homolog protein 3 (Homo sapiens) (Q9UM47 whole entry, looked up): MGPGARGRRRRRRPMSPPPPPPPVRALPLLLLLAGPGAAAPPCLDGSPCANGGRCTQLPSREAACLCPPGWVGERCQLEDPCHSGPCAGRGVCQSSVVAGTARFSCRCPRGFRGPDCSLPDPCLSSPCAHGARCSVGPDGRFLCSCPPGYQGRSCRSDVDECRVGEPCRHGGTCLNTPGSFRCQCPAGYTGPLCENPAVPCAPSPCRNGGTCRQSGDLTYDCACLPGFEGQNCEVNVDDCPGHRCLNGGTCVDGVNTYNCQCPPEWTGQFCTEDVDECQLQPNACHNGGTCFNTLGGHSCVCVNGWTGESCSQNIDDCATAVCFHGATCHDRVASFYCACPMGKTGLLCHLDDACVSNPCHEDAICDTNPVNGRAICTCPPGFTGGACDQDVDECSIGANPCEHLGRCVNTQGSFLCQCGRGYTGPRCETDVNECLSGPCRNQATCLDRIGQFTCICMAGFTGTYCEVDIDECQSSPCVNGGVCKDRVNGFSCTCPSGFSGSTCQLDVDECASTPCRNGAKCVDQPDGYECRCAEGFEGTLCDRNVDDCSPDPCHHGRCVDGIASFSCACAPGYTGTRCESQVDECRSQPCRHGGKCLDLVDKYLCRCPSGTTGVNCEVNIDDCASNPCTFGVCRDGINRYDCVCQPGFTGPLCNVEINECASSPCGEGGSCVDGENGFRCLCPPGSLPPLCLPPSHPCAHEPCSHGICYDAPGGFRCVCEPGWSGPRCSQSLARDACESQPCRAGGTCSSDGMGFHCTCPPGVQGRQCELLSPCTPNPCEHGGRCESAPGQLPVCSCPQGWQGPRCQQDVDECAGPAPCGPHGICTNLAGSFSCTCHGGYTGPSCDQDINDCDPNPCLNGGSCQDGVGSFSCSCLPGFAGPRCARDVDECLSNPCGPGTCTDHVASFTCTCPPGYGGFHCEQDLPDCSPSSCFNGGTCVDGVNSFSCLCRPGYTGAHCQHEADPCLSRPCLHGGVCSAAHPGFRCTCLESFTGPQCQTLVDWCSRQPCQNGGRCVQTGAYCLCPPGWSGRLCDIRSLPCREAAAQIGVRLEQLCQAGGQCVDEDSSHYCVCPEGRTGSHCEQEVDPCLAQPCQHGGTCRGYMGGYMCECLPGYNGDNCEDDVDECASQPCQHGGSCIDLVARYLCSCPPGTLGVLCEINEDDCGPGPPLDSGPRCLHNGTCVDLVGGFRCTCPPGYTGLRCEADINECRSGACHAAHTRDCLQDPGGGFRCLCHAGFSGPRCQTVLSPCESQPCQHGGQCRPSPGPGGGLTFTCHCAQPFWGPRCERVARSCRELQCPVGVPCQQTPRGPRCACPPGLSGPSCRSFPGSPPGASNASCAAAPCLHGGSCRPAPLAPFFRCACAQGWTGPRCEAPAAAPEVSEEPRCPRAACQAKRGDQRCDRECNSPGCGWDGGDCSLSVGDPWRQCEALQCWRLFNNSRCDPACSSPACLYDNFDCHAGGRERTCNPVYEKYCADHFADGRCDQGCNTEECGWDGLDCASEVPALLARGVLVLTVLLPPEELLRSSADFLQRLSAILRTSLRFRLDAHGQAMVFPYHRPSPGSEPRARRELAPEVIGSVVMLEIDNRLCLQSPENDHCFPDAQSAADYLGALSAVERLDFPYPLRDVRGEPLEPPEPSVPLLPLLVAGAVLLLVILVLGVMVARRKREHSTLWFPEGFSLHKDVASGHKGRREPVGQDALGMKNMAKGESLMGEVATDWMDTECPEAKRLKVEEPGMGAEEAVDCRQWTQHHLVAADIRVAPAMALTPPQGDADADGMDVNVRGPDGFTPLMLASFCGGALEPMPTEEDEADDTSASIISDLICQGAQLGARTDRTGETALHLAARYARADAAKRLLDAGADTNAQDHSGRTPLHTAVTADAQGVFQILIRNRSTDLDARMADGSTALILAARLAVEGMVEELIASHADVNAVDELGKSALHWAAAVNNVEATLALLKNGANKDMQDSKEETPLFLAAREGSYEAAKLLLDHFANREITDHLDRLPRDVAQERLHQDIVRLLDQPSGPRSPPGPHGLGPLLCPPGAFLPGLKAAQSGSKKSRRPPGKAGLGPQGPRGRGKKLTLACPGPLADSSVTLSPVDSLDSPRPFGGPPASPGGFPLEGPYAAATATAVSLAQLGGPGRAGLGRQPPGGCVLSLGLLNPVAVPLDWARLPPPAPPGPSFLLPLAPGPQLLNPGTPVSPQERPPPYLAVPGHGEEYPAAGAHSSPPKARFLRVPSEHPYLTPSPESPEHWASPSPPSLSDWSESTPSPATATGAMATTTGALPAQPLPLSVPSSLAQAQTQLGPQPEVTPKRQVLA
# [10] = probe aEGFR binding to arrayed compounds – biochemical, biotinylated probe, 635/667 nm fluorescence, primary screen (AID 1097); settings: small-molecule microarray, higher = more signal;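 note: probe is a biotinylated anti-EGFR antibody binding compounds printed on slides; score combines fluorescence near 667 nm and signal to noise of each spot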
# [11] = test system: Plasmodium falciparum Sir2 (PF13_0152, Sir2A); assay: Plasmodium falciparum Sir2A binding compounds – biochemical, small-molecule microarray, 635 nm fluorescence, primary screen (AID 1098); settings: fluorescence 635 nm, higher = more signal;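 note: score merges spot fluorescence intensity with its signal-to-noise ratio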
# [12] = probe aDKK1 binding to arrayed compounds – biochemical, biotinylated probe, 635/667 nm fluorescence, primary screen (AID 1099); settings: small-molecule microarray, higher = more signal;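 note: score merges 667nm spot fluorescence with signal to noise across triplicate slides; reference of the scale not given here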
# [13] = probe aCHRDL2 binding to arrayed compounds – biochemical, biotinylated probe, 635/667 nm fluorescence, primary screen (AID 1100); settings: small-molecule microarray, higher = more signal
# [14] = change in splice reporter luminescence, either direction, cell-based, HEK293, spliceosome inhibition project, primary screen (AID 1101); settings: HEK293 splicing luciferase reporter, 24 h, higher = more signal, called active from +8 up or from −8 down;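 note: HEK293 cells carrying a splicing-competent luciferase reporter gene; test concentration not given here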
# [15] = biological target: Fibroblast growth factor 10 (Homo sapiens) (UniProt O15520); assay: compounds binding fibroblast growth factor 10 – biochemical, small-molecule microarray, 635 nm fluorescence, primary screen (AID 1102); settings: FGF10 binding, fluorescence 635 nm, higher = more signal
# Sequence of Fibroblast growth factor 10 (Homo sapiens) (O15520 whole entry, looked up): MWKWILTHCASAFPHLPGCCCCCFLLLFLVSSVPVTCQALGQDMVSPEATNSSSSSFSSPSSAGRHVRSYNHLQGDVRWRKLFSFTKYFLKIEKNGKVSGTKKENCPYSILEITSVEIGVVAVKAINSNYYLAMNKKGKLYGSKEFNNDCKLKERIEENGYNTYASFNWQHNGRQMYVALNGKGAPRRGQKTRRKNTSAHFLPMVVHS
# [16] = test system: glycogen synthase kinase-3 (GSK3A per assay name; protocol says GSK3B); assay: compounds binding glycogen synthase kinase-3 – biochemical, small-molecule microarray, 635 nm fluorescence, GSK3A, primary screen (AID 1103); settings: fluorescence 635 nm, higher = more signal; note: the record names both GSK3A and GSK3B
# [17] = biological target: Epidermal growth factor receptor (Homo sapiens) (UniProt P00533); assay: compounds binding epidermal growth factor receptor – biochemical, small-molecule microarray, 635 nm fluorescence, primary screen (AID 1104); settings: EGFR binding, higher = more signal;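 note: score merges 667 nm emission intensity with spot signal to noise over triplicate slides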
# Sequence of Epidermal growth factor receptor (Homo sapiens) (P00533 whole entry, looked up): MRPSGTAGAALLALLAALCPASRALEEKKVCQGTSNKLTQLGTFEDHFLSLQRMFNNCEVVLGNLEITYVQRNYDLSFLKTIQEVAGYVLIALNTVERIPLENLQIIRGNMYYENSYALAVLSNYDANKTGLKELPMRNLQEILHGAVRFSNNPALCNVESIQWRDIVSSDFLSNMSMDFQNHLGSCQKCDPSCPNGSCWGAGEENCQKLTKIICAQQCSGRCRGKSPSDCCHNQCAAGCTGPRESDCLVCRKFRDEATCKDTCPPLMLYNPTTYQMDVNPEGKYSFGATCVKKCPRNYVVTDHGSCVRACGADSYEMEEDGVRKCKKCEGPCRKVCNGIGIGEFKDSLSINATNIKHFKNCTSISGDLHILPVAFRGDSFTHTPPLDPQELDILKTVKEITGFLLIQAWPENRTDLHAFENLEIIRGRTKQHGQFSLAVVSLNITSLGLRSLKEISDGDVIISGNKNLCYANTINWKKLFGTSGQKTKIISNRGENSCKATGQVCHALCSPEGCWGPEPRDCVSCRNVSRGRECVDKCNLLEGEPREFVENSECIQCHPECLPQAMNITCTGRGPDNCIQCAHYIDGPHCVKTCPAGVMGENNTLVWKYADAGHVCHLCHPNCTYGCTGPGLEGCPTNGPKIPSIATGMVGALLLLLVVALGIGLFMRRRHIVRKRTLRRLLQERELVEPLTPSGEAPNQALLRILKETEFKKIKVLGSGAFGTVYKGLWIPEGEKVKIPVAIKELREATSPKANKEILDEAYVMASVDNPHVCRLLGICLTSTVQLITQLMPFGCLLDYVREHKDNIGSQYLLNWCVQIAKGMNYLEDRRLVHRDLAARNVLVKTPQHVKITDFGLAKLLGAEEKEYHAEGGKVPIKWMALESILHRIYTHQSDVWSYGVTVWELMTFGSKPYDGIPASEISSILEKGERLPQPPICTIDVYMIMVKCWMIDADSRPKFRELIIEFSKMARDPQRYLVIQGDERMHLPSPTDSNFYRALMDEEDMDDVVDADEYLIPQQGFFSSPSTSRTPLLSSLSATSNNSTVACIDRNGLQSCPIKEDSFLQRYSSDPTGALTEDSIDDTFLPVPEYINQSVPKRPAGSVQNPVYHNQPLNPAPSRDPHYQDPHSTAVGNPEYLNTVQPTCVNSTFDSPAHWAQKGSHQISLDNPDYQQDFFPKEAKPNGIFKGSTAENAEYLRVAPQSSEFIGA
# [18] = biological target: Follistatin-related protein 3 (Homo sapiens) (UniProt O95633); assay: compounds binding follistatin-related protein 3 – biochemical, small-molecule microarray, 635 nm fluorescence, primary screen (AID 1105); settings: FSTL3 binding, higher = more signal;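 note: score merges emission near 667 nm and signal to noise per printed spot across three slides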
# Sequence of Follistatin-related protein 3 (Homo sapiens) (O95633 whole entry, looked up): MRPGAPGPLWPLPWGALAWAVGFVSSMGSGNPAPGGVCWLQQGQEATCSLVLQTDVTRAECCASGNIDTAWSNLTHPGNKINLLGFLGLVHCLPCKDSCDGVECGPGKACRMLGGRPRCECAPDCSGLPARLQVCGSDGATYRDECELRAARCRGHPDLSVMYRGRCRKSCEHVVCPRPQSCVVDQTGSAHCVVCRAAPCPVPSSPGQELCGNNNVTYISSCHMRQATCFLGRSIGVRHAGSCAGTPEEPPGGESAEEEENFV
# [19] = biological target: Dickkopf-related protein 1 (Homo sapiens) (UniProt O94907); assay: small molecules binding DKK1 protein – biochemical, small-molecule microarray, 635 nm fluorescence scan, primary screen (AID 1106); settings: higher = more signal;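 note: score merges emission near 667 nm with signal to noise over three replicate slides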
# Sequence of Dickkopf-related protein 1 (Homo sapiens) (O94907 whole entry, looked up): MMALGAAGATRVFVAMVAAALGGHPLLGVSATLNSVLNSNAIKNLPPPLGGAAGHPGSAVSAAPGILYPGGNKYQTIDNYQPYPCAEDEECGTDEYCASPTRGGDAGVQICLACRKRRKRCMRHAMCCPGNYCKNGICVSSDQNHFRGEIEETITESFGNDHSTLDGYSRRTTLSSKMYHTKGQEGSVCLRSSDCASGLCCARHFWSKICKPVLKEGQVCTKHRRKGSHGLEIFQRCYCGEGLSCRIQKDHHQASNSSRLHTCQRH
# [20] = test system: Inhibin beta A chain (activin A); assay: small molecules binding activin A – biochemical, small-molecule microarray, 635 nm fluorescence scan, primary screen (AID 1107); settings: INHBA, higher = more signal;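 note: mouse activin A protein probed at 4.33 µg/mL on printed slides; score merges bound-protein fluorescence near 667 nm with spot signal-to-noise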
Compound,composite z-score [1],z-score [2],z-score [3],z-score [4],composite z-score [5],z-score [6],composite z-score [7],composite z-score [8],composite z-score [9],composite z-score [10],composite z-score [11],composite z-score [12],composite z-score [13],z-score [14],composite z-score [15],composite z-score [16],composite z-score [17],composite z-score [18],composite z-score [19],composite z-score [20]
CO[C@H]1COC(=O)CCC[C@H](C)[C@@H](OC)COC(=O)CC=C[C@@H]1C,0.411,0.0303 (inactive),0.197 (inactive),-1.08 (inactive),-0.355,0.556 (inactive),-0.0448,0.409,0.0682,-0.0405,0.981,-0.26,-0.811,-1.05 (inactive),0.267,0.278,0.711,0.319,0.846,0.691
COC(=O)[C@H](C)NC(=O)CCC1CC(OC(=O)NCCc2ccc(F)cc2)CC2(CCCC(COC(=O)NCc3ccccc3)O2)O1 (stereo not given in full),1.53,0.59 (inactive),1.04 (inactive),0.932 (inactive),1.92,-0.755 (inactive),-0.0898,0.55,1.1,-0.0314,0.768,-0.128,-0.37,-0.114 (inactive),0.834,1.28,0.462,1.29,0.477,0.0384
CC(=O)OC[C@H]1O[C@H](CCON=C(C)CCN2CCCc3nc(C)c(C)cc32)C=C[C@@H]1OC(C)=O,1.54,0.569 (inactive),0.339 (inactive),0.61 (inactive),1.31,1.08 (inactive),0.118,0.754,1.04,0.577,0.773,-0.108,-0.408,1.06 (inactive),0.932,1.24,0.986,1.16,0.735,0.965
CC(=O)OC[C@H]1O[C@@H](ON=C2[C@H]3CCn4c(=O)n(-c5ccccc5)c(=O)n4[C@H]3[C@H](O)[C@@H]3O[C@H]23)[C@H](OC(C)=O)[C@@H](OC(C)=O)[C@@H]1OC(C)=O,1.02,-0.436 (inactive),-0.598 (inactive),0.083 (inactive),1.37,0.0967 (inactive),-0.0409,0.349,0.785,-0.0485,0.242,-0.425,-0.43,0.764 (inactive),0.614,0.913,0.519,0.387,0.731,-0.1
CC(C)[C@@H](OCc1ccccc1)[C@H](C)CON=C1[C@H]2CCn3c(=O)n(-c4ccccc4)c(=O)n3[C@H]2[C@H](O)[C@@H]2O[C@H]12,0.462,-1.48 (inactive),-7.06 (inactive),-0.882 (inactive),1.56,0.222 (inactive),-0.0063,0.439,0.597,-0.067,0.552,-0.0364,-0.562,3.43 (inactive),0.785,0.227,0.329,0.0089,1.24,0.236
